# Assay outcomes: PubChem, several laboratories
# Rows were chosen to be rich in hits. Some 0.5% of all compounds tested hit in one or more screens of this group.
# E coli growth-1 – reduces bacterial viability in AddAB counter-screen | E. coli V3065 growth, OD600 absorbance, 18 h | inhibition, % at 11.9 µM | hit rate 0.27% among 330,000 | AID 449728;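 active = inhibition above the campaign's mean inhibition across all tested compounds plus 3 SD, cut at about 9.9% in these data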;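 also: uninfected addAB+ strain grown without phage in ampicillin broth; 0% = DMSO wells and 100% = ciprofloxacin 0.95 µg/ml wells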
# E coli growth-2 – blocks Escherichia coli growth | OD600, 23 h; hits give low values | hit rate 0.21% among 330,000 | OD600 absorbance (test concentration not listed);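 active = OD600 absorbance below the run mean of sample wells minus 3.6 SD, in any replicate, cut at about 0.56 in these data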
# Tat transport – blocks Tat-dependent protein export in E. coli; inhibition, % at 10 µM; E. coli MC4100 TorA-mCherry Tat export, fluorescence; hit rate 0.036% among 340,000;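 active = mean replicate inhibition at least 50% and at least half of replicates individually reaching 50%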;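 also: exported cargo escapes ClpAP degradation while cytoplasmic cargo is degraded and loses fluorescence; 0% = median of neutral control wells and 100% = median of NaSCN control wells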
# phage Ecoli inh – E. coli growth loss with phage present; growth absorbance; inhibition, % at 11.9 µM; hit rate 0.26% among 360,000; in the data active = inhibition above about 11%
# AddAB inh – less growth of phage-infected E. coli with AddAB. E. coli expressing H. pylori AddAB, absorbance growth. inhibition, % at 11.9 µM. hit rate 0.29% among 330,000; in the data active = inhibition above about 12%;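 also: 0% = vehicle wells of infected cells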
# * = called active by the depositor; . = no result shown.
SMILES,E coli growth-1,E coli growth-2,Tat transport,phage Ecoli inh,AddAB inh
CN1CCCCCC1=Nc1ccc([N+](=O)[O-])cc1,1,0.67,-3,4,3
CC(=O)Nc1ccc(S(=O)(=O)N2CCN(c3cc(C(F)(F)F)ccn3)CC2)cc1,-2,0.11*,3,0,-1
Oc1ccc(CN2CCc3ccccc3C2)c2cccnc12,5,0.47*,4,8,5
COc1cccc(-c2nnc(NC(=O)c3ccc(Cl)s3)o2)c1,0,0.47*,-16,-1,9
Cc1noc(C)c1COC(=O)c1cccc(S(=O)(=O)N2CCOCC2)c1,2,0.7,53*,2,3
O=C(C=CNc1ccc(F)cc1)c1ccco1,.,0.72,.,.,.
Cc1cccc(NC(=O)NNC(=O)c2ccc3ccccc3c2O)c1,.,0.7,-6,11,.
O=C(COC(=O)c1ccccc1)Nc1ncc([N+](=O)[O-])s1,0,0.6,0,4,3
Cn1cc(S(=O)(=O)N2CCOCC2)cc1C(=O)Nc1ccc(Cl)cc1,0,0.72,-1,2,1
Cc1cc(C)cc(N=Cc2ccc([N+](=O)[O-])s2)c1,0,0.54*,1,8,2
CC(C)CC1(C(=O)O)NC(c2ccccc2O)C2C(=O)N(C(C)C)C(=O)C21 (configuration not stated),-2,0.78,1,3,0
CCNC(=S)NN=Cc1ccccc1[N+](=O)[O-],.,0.7,.,.,.
Cc1ccc(Nc2c(-c3ccccn3)nc3ccc(C)cn23)cc1,7,0.46*,-4,5,9
Cc1cccc(NC(=O)c2ccccc2O)c1C,2,0.62,1,6,4
CCC[C@@H](CN1CCC[C@H]1CN1C(N)=NC[C@H]1CC(C)C)N1C[C@@H]([C@H](C)CC)N(CCCC2CCCC2)C1=N,5,0.43*,-1,4,3
O=C(C(Cc1ccc(Cl)cc1)NS(=O)(=O)c1ccccc1)N1CC[C@@]2(O)CCCCC2C1 (some centres not stated),.,0.71,.,.,.
C=CCc1cccc(C=NNC(=O)CCCNc2ccc(C)cc2)c1O,.,0.64,.,.,.
COc1ccc(C(=O)NC(=S)NNC(=O)c2cnccn2)cc1,-5,0.43*,4,-2,-3
CC(=NNC(=O)c1ccc(Cl)c(Cl)c1)c1cccc(NC(=O)C(C)C)c1,.,0.69,.,.,.
Cc1nnc(SCC2=C(C(=O)O)N3C(=O)C(NC(=O)Cn4nc(C(F)F)c(Cl)c4C)C3SC2)s1 (configuration not stated),2,0.62,17,4,-1
Cc1nnc(SCC2=C(C(=O)O)N3C(=O)C(NC(=O)Cn4nc(C(F)F)cc4C)C3SC2)s1 (configuration not stated),-1,0.49*,-7,4,3
O=C(Nc1cccc([N+](=O)[O-])c1)c1cccc(C(=O)Nc2cccc([N+](=O)[O-])c2)c1,-3,.,-4,2,-2
CCn1cc(C(=O)O)c(=O)c2cnc(N3CCN(C(=S)NC(=O)c4ccc(Br)cc4)CC3)nc21,1,0.46*,.,.,3
Cc1ccccc1NC(=O)C=C1SC(=O)NC1=O,.,0.7,.,.,.
Cc1ccc2c(c1)N(C)/C(=C/c1cccc[n+]1C)S2,-2,0.53*,0,0,2
SMILES,E coli growth-1,E coli growth-2,Tat transport,phage Ecoli inh,AddAB inh
S=C(NCCNCc1ccccc1)NC1CCCCC1,98*,.,.,.,98*
CC(=O)Nc1ccc(S(=O)(=O)N2CCN(C(=O)C(=O)c3cccc(C(F)(F)F)c3)CC2)cc1,.,.,.,1,.
C[C@@]12C(=O)N(c3cccc(F)c3)C(=O)N1C1c3ccccc3OCC1C2c1ccccc1 (some centres not stated),.,0.74,.,.,.
CCN1C(=O)C2C(c3ccc(-c4ccc(F)cc4)cc3)N3CCC[C@@]3(C(=O)OC)C2C1=O (some centres not stated),.,0.71,.,.,.
COc1ccc(CNC(=O)C(C)C2C[C@@]2(C)C(NC(=O)OCc2ccccc2)c2ccccc2)cc1OC (some centres not stated),.,0.72,.,.,.
Cc1cc(C)c(S(=O)(=O)NN=Cc2ccc([N+](=O)[O-])o2)c(C)c1,.,0.51*,.,.,.
Cc1n[nH]c(=S)n1N=Cc1ccc(OCc2ccc(Cl)cc2)cc1,.,0.69,.,.,.
COc1cccc(/C=N/Nc2ccnc(=O)[nH]2)c1O,13*,.,7,2,6
CC(=O)OCC1=C(C(=O)O)N2C(=O)[C@@H](NC(=O)Cc3cccs3)[C@H]2SC1,-2,0.046*,0,2,3
CCC(CC)c1nnc(NC(=O)CCN2C(=O)c3ccccc3C2=O)s1,-1,0.76,3,2,0
Oc1ccc(CN2CCC(Cc3ccccc3)CC2)c2cccnc12,.,0.46*,.,9,.
NC(N)=NN=Cc1ccc(OCc2ccc(Cl)cc2Cl)cc1,.,0.048*,.,.,.
Cc1ccc(S(=O)(=O)NN=Cc2ccc([N+](=O)[O-])o2)cc1,.,0.47*,.,.,.
